The campaign covered roughly 2,000 compounds. About 250 (12%) were called active. Only a selection was taken, and actives are over-represented in it overall. A number with no mark means an inactive call. Rule as the data show it: active = hERG blockade below about -20% or above about 20%; inactive = in between.
Biological target: Voltage-gated inwardly rectifying potassium channel KCNH2 (Homo sapiens) (UniProt Q12809)
Experiment: modulators of KCNH2 ion channel function, cellular (AID 376);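 also: 0% = buffer alone and 100% = reference blocker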
Details: hERG-expressing cells, channel activity single-concentration screen; concentration not given here

Chain of Voltage-gated inwardly rectifying potassium channel KCNH2 (Homo sapiens) (Q12809 whole entry, looked up): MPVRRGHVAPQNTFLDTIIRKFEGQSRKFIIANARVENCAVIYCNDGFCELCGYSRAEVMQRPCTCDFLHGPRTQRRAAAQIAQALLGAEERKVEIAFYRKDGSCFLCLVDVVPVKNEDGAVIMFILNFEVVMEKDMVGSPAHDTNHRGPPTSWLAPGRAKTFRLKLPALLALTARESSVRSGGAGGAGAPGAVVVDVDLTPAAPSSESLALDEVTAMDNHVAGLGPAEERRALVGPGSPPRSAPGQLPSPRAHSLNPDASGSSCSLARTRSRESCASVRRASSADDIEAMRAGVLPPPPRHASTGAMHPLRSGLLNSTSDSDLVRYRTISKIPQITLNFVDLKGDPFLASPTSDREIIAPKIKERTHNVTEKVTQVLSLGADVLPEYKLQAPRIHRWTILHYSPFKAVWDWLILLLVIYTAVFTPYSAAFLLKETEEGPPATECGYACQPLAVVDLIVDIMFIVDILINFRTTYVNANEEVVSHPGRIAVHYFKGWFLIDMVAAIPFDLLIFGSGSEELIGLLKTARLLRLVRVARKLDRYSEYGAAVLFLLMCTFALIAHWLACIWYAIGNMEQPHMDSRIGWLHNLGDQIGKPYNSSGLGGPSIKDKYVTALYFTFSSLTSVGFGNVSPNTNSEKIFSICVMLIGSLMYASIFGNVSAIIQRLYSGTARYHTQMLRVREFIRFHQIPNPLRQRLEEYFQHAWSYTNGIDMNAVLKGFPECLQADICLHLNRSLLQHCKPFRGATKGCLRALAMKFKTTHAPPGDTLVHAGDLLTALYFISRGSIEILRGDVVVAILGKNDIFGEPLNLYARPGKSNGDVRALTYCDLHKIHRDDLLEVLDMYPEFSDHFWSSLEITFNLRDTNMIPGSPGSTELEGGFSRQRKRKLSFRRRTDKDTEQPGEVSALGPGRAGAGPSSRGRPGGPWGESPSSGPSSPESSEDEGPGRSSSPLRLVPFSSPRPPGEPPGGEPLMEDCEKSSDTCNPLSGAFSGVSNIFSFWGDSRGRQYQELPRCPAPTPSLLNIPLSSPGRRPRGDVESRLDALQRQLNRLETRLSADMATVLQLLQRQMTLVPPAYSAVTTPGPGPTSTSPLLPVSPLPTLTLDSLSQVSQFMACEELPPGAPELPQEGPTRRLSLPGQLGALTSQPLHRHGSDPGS

| Structure (SMILES) | hERG blockade |
| --- | --- |
| Clc1ccc2c(c1)N(CCCN1CCCC13CCCCC3)c1ccccc1S2 | 4.63% |
| Cc1cc(-c2cc(C)c(O)c(C(C)(C)C)c2)cc(C(C)(C)C)c1O | 0.0679% |
| CN1CCCN(C)C1c1cc([N+](=O)[O-])ccc1O | 11.9% |
| N=c1sc2ccccc2n1CCS (tested in a mixture with another compound) | 5.15% |
| CC(=NNc1nc(C)cc(=O)[nH]1)C(=O)O | -18.5% |
| c1ccc2c(c1)c1ccccc1n2Cn1c2ccccc2c2ccccc21 | -38.4% (active) |
| O=C(O)c1ccc(C(=O)c2ccccc2)c(C(=O)O)c1 | 1.04% |
| c1ccc2c[n+](CCCC[n+]3ccc4ccccc4c3)ccc2c1 | 22% (active) |
| CCCn1cnc2c(SCC(=O)O)nc(N)nc21 | 4.79% |
| O=S(=O)(O)CCCc1cccc2ccccc12 | -12.8% |
| CN(N=O)c1ccc(C=Cc2ccnc3ccccc23)cc1 | 18.7% |
| NC(N)=NC(N)=Nc1ccc(C(=O)O)cc1 | -11% |
| COc1cccc2c1C(=O)c1c(O)c3c(c(O)c1C2=O)CC(O)(C(=O)CO)CC3OC1CC(N)C(O)C(C)O1 (stereo unspecified) | 3.44% |
| O=C(O)CC(Cc1ccccc1)C(=O)O (stereo unspecified) | 6.37% |
| O=S1(=O)CCN(c2ccccc2CC(c2c[nH]c3ccccc23)c2c[nH]c3ccccc23)CC1 | 32.2% (active) |
| CC(C)NCCC(O)c1cc2ccccc2o1 (stereo unspecified) | 7.89% |
| Cc1ccc(S(=O)(=O)Nc2ccccc2C=O)cc1 | 5.12% |
| Cc1nnc(S(=O)(=O)c2ccc(N=Nc3c(N)nc(N)nc3N)cc2)s1 | -0.733% |
| CCCn1cnc2c(SCc3ccc(Cl)cc3)nc(N)nc21 | -2.91% |
| NC(=O)c1nnn(Cc2cc(Cl)c(C(=O)c3ccc(Cl)cc3)c(Cl)c2)c1N | 17.3% |
| CN(C)Cc1cc(Cl)c(O)c(CN(C)C)c1 | 1.1% |
| O=[N+]([O-])c1ccc(NN=C2c3ccccc3Cc3ccccc32)c([N+](=O)[O-])c1 | 8.87% |
| CC(=O)OC1CCC2(C)C(=CCC3C2CCC2(C)C3CC3OC4(CCC(C)CN4)C(C)C32)C1 (stereo unspecified) | -9.31% |
| CC(C)Cn1cnc2c(SCc3ccc(Cl)cc3Cl)nc(N)nc21 | 20.1% (active) |
| O=S(=O)(O)c1ccc(N=Nc2ccc3c(S(=O)(=O)O)cccc3c2O)c2ccccc12 | 14.9% |
| Cc1ccc(N=Nc2ccc(N)cc2C)c(S(N)(=O)=O)c1 | 23.9% (active) |

| Structure (SMILES) | hERG blockade |
| --- | --- |
| Nc1[nH]c(=O)nc2c1ncn2C1OC(CO)C(O)C1O (stereo unspecified) | -9.03% |
| O=C(CC(C(=O)O)N1CCOCC1)c1ccccc1 (stereo unspecified) | 7.79% |
| Cc1ccc(CCCC(=O)O)cc1C | 6.44% |
| CC(C)c1cc(C(F)(F)F)nc(NNc2nc(C(C)C)cc(C(F)(F)F)n2)n1 | 7.39% |
| CC(=O)OC1CCC2(C)C(=CCC3C2CCC2(C)C(c4cc(C(F)(F)F)n(C(C)=O)n4)CCC32)C1 (stereo unspecified) | 20.6% (active) |
| COc1cc2c(cc1OC)C(CCN)=NCC2 | 26.9% (active) |
| c1ccc(C(CCN2CCCC2)c2ccccn2)cc1 (stereo unspecified) | 3.48% |
| S=C(S)NCCN1CCNCC1 | 6.35% |
| CN(C)CCNCCN | 4.72% |
| C[N+](C)(C)CCCSc1nc2ccccc2[nH]1 | 6.28% |
| O=C(O)c1cc(=O)[nH]c(SCc2ccccc2)n1 | 0.275% |
| CN(C)CC1CCCC(CN(C)C)C1=O (stereo unspecified) | -6% |
| Oc1cc(O)c2c(c1)OC(c1ccc(O)c(O)c1)C(OC1(c3cc(O)c(O)c(O)c3)Oc3cc(O)cc(O)c3C(O)C1O)C2 (stereo unspecified) | -3.37% |
| Cc1cc(C(C)(C)C)cc(CNC2CCCCC2)c1O | -1.49% |
| COc1ccc2c(=O)cc(-c3ccncc3)oc2c1OC | 72.1% (active) |
| C[N+]1(C)CCc2cc(O)c(O)cc2C1Cc1ccc(O)c(O)c1 (stereo unspecified) | -10.5% |
| c1ccc(CCc2cccnc2)nc1 | 5.71% |
| c1ccc(NCCSc2nc3ccccc3s2)cc1 | -0.231% |
| O=C(O)C1CCCN1 (stereo unspecified) | 5.2% |
| NS(=O)(=O)c1ccc(NCc2cnc3ccccc3n2)cc1 | -7.4% |
| Cc1ccc(N=Nc2c(O)ccc3cc(S(=O)(=O)O)ccc23)cc1 | 31% (active) |
| CN(CCc1ccccn1)c1ccc2c(c1)C(=O)c1ccccc1-2 | 75.4% (active) |
| C=C(Br)CN(C)CC(=C)Br | -27.2% (active) |
| NC(=[SH+])[N-]N=Cc1ccccn1.O=S(=O)([O-])O.[Fe] | 8.22% |
| CC(C)(C)C(=O)C(C(c1ccccc1)N1CCOCC1)N1CCOCC1 (stereo unspecified) | 18.3% |
| ON(CCc1ccccn1)Cc1ccccc1 | -7.89% |

| Structure (SMILES) | hERG blockade |
| --- | --- |
| CN(C)Cc1cc(C(C)(C)C)cc(CN(C)C)c1O | 6.58% |
| N=C(N)SCCON1C(=O)c2ccccc2C1=O | -2.21% |
| [O-][n+]1c(CN2CCCCC2)nc2cccc3c2c1-c1ccccc1-3 | 41.6% (active) |
| CC(C)C12CCC3(CCC4C(C)(C(=O)O)CCCC4(C)C3C1)C(CN)C2 (stereo unspecified) | -4.91% |
| O=C(O)C(Cc1c[nH]c2ccccc12)N1C(=O)c2ccccc2C1=O (stereo unspecified) | -13.6% |
| CC(=N[N-]C(=[SH+])SCc1ccccc1)c1ccccn1.[Cl][Cu] | 3.22% |
| NC(N)=NCC(N)C(=O)O (stereo unspecified) | -1.09% |
| CC(Br)C(=O)c1ccc2cc(Br)c3ccccc3c2c1 (stereo unspecified) | 8.72% |
| Oc1ccc2ccccc2c1C=Cc1ccc2c(Br)cc(Br)c(O)c2n1 | 11% |
| COc1cc(C2SCCCCCCCCCCSC(c3ccc(O)c(OC)c3)SCCCCCCCCCCS2)ccc1O (stereo unspecified) | 2.15% |
| CN(CCc1ccccn1)c1ccc2c(c1)Cc1ccccc1-2 | 20.3% (active) |
| CC(NCCN(C)C)C1CCC2C3CCc4cc(O)ccc4C3CCC12C (stereo unspecified) | 22.1% (active) |
| O=C1CCC(c2ccccc2)=NN1c1nc2ccccc2s1 | -9.74% |
| Cc1ccc(S(=O)(=O)N2CCC(C(=O)O)(c3ccccc3)CC2)cc1 | -1.68% |
| c1ccc(SC(Sc2ccccc2)c2ccc3c(c2)OCO3)cc1 | 15.6% |
| O=C(O)CCC(=O)c1ccc2ccc3cccc4ccc1c2c34 | -66.6% (active) |
| O=C(O)CCCCn1ccc(=O)[nH]c1=O | -28% (active) |
| Oc1cccc2ccc(SSc3ccc4cccc(O)c4n3)nc12 | 0.631% |
| O=c1[nH]c(SCc2c(Cl)c(Cl)c(Cl)c(Cl)c2Cl)nc(=S)[nH]1 | -9.32% |
| Cc1cc(N2CCCCC2)nc2ccc(Cc3ccc4nc(N5CCCCC5)cc(C)c4c3)cc12 | 81.4% (active) |
| COc1ccc(Br)c2c1CC(C(=O)O)CC2 (stereo unspecified) | -1.02% |
| CN(C)Cc1cc(C(F)(F)F)ccc1C(O)(c1ccccc1)c1ccccc1 | 21.7% (active) |
| O=c1[nH][nH]c(=S)c(=O)[nH]1 | 4.97% |
| Clc1ccc(CSCc2ccc(Cl)cc2Cl)c(Cl)c1 | 5.81% |
| NC(CSCc1ccc(I)cc1)C(=O)O (stereo unspecified) | 8.02% |
| COc1ccc(C(=O)CCN(C)C)c2ccccc12 | 7.02% |

| Structure (SMILES) | hERG blockade |
| --- | --- |
| Cn1ncc2c(Cl)ncnc21 | 12.1% |
| Cc1ncc(CN=Cc2ccc(Cl)cc2)c(N)n1 | 6.55% |
| O=S(=O)(CC(O)C(Cl)(Cl)Cl)NNc1ccccc1 (stereo unspecified) | -8.3% |
| CC(C(=O)O)C(=Cc1ccc2c(c1)OCO2)C(=O)O (stereo unspecified) | 0.849% |
| CC(=NNC(=O)c1ccncc1)c1ccc2ccccc2c1O | -2.47% |
| O=C(O)c1c[nH]c2c(ccc3[nH]cc(C(=O)O)c(=O)c32)c1=O | 22.9% (active) |
| CNC1NC(=O)c2ccccc2N1Cc1ccc(F)cc1 (stereo unspecified) | 9.53% |
| CCCS(=O)(=O)O | -0.642% |
| CN(C)CCC(C(=O)C(C)(C)C)c1ccccn1 (stereo unspecified) | -9.42% |
| CC(C)(CCC(C)(C)c1ccccc1)c1ccccc1 | 1.92% |
| O=S(=O)(O)c1ccc2c(N=Nc3cccc4ccccc34)c(O)c(S(=O)(=O)O)cc2c1 | 8.62% |
| CC(=NCC(=O)O)c1ccccc1 | -2.03% |
| [N-]=[N+]=Nc1ccccc1-c1ccccc1[N+](=O)[O-] | -19.7% |
| O=C(O)c1ccc(Nc2ccnc3cc(Cl)ccc23)cc1O | -3.15% |
| NC(=S)SCCC(=O)O | 0.17% |
| CCC1CCC2C3CC=C4CC(OC(C)=O)C(N)CC4(C)C3CCC12C (stereo unspecified) | 63.9% (active) |
| Fc1cccc(Cl)c1C=NN=C1c2ccccc2-c2ccccc21 | 4.24% |
| CC(=N[O-])C(C)=N[O-].CC(=N[O-])C(C)=N[O-].C[CH-]C(C)O.[Co].c1ccncc1 | -3.56% |
| O=C(O)c1[nH]c(=O)[nH]c(=O)c1CN1CCCCC1 | -7.69% |
| Cn1c(N)c(N=Nc2ccc(S(N)(=O)=O)cc2)c(=O)n(C)c1=O | 31.1% (active) |
| Cn1c(=S)c2[nH]c(SCCN3C(=O)c4ccccc4C3=O)nc2n(C)c1=O | 13.4% |
| O=C(O)C1CC2(C1)CC(C(=O)O)C2 (stereo unspecified) | -11.8% |
| O=C(CON1C(=O)c2ccccc2C1=O)c1ccccc1 | 13.2% |
